Holding throughout (assay type): functional
In test [1] the test system is Plasmodium falciparum. Kind of test: GSK_TCMDC: Inhibition of Plasmodium falciparum 3D7 in whole red blood cells, using parasite LDH activity as an index of growth. Test compounds present at 2uM.
Test [2] relates to Plasmodium falciparum. Nature of the test: GSK_TCMDC: Inhibition of Plasmodium falciparum Dd2 in whole red blood cells, using parasite LDH activity as an index of growth. Test compounds present at 2uM.
The next test deals with HepG2. Nature of the test: GSK_TCMDC: Percent inhibition of human HepG2 cell line. Test compounds present at 10uM.

Turning to `Cl.NOCCCOc1ccc(Cl)cc1`, the Inhibition worked out at 98% in the test on Plasmodium falciparum [1], 0% in the test on Plasmodium falciparum [2] and 12% in the test on HepG2.
The corresponding values for `COc1ccc2nccc(NC(=O)N3CCC(NCc4cc5ccccc5[nH]4)CC3)c2n1.O=C(O)C(=O)O` are 85%, 29% and 27%.
The corresponding values for `COc1ccc2[nH]ccc(=NN=Cc3ccccc3)c2c1` are 100%, 99% and 0%.
Taken in the same sequence, the figures for `Cc1cc2nc(-c3ccc(C(=O)NCc4cccc(C(F)(F)F)c4)cc3)[nH]c2cc1C` were 98%, 34% and 4%.
As to `Br.CC(=O)CSC(C=Cc1ccc(N(C)C)cc1)=Nc1ccccc1`, the Inhibition in the test with Plasmodium falciparum [1] was found to be 81%; in the test with Plasmodium falciparum [2], 42%; in the test with HepG2, 38%.
Taken in the same sequence, the figures for `O=C(Nc1cccc(C(F)(F)F)c1)c1cccc2nc(C(F)(F)F)[nH]c12` were 100%, 98% and 81%.
The corresponding values for `O=C(Nc1ccccc1Cc1ccccc1)c1ccccc1C(F)(F)F` are 99%, 85% and 0%.
Taken in the same sequence, the figures for `CCOC(=O)c1c(C)n(-c2ccccc2)c2ccc(OC(=O)COc3ccc(Cl)cc3Cl)cc12` were 99%, 87% and 11%.
For `CN(C)CCn1cc(C(=O)c2cc(Cl)ccc2O)cc1-c1nc2ccccc2c(=O)[nH]1`, the Inhibition in the test with Plasmodium falciparum [1] is 99%; with Plasmodium falciparum [2] it was 87%; with HepG2 it was 16%.
Take `CCNc1cc(C(=O)N[C@@H](Cc2ccco2)[C@H](O)CNC2CCCCC2)cc(N2CCCCS2(=O)=O)c1.Cl`: the Inhibition with Plasmodium falciparum [1] was found to be 91%; with Plasmodium falciparum [2], 57%; with HepG2, 14%.
Taken in the same sequence, the figures for `CS(=O)(=O)N1CC2(CCN(CCC(NC(=O)/C=C/c3ccccc3)c3ccc(Cl)c(Cl)c3)CC2)c2ccccc21` (configuration not stated) were 97%, 55% and 18%.
The corresponding values for `CN1CCC(NCc2ccc(S(=O)(=O)Nc3ccc(Oc4cccc(Cl)c4)cc3)cc2)CC1.O=C(O)C(F)(F)F` are 99%, 5% and 47%.
The corresponding values for `O=C(NCC1CCN(CCN2CCC(c3cn(CCO)c4ccccc34)CC2)CC1)c1ccc(-c2ccc(C(F)(F)F)cc2)cc1` are 100%, 100% and 100%.
For `O=C(NC1CCN(Cc2ccccc2)C1)c1ccc(Nc2ccc(Br)cc2)nc1.O=C(O)C(F)(F)F` (configuration not stated), the Inhibition in the test with Plasmodium falciparum [1] came to 94%; in the test on Plasmodium falciparum [2], 21%; in the test on HepG2, 19%.
The corresponding values for `CCNc1cc(C)nc(Nc2ccc(NC(=O)c3ccccc3Cl)cc2)n1` are 100%, 52% and 48%.
Taken in the same sequence, the figures for `O=C(Nc1ccc2c(c1)OCO2)c1cc(-c2cccnc2)cnc1NCc1ccc2c(c1)OCO2` were 87%, 1% and 2%.
Taken in the same sequence, the figures for `O=C(NCCCN1CCC(Cc2ccccc2)CC1)c1cc2c(Cl)nc3ccccc3c2s1` were 98%, 40% and 22%.
In the case of `CCC(CC)(CCC#N)CN(C[C@@H](O)[C@H](Cc1ccccc1)NC(=O)OC(C)(C)C)S(=O)(=O)c1ccc(OC)cc1`, the Inhibition in the test on Plasmodium falciparum [1] amounted to 82%; with Plasmodium falciparum [2] it was 66%; in the test with HepG2 it was 0%.
The corresponding values for `CCCC(C)Nc1nc(C)cc(N[C@@H](Cc2ccccc2)C(=O)NCc2ccc(C)cc2)n1.O=C(O)C(F)(F)F` (some centres not stated) are 100%, 93% and 22%.
Taken in the same sequence, the figures for `O=C(NC1CCC(N2CCC(Cc3ccc(F)cc3)CC2)CC1)c1cc2ccccc2[nH]1` (configuration not stated) were 98%, 39% and 60%.
Taken in the same sequence, the figures for `CCOC(=O)/C(=N\OC(C)(C)C(=O)NCc1ccc(O)c(O)c1)c1csc(NC(c2ccccc2)(c2ccccc2)c2ccccc2)n1` were 100%, 99% and 13%.
Take `Cc1ccc(NC(=O)c2ccc3ncccc3c2)cc1OC1CCN(Cc2ccsc2)CC1.O=C(O)C(F)(F)F`: the Inhibition with Plasmodium falciparum [1] was 93%; in the test on Plasmodium falciparum [2], 29%; in the test with HepG2, 21%.
Turning to `CCCC(=O)NC(c1ccc(C(C)C)cc1)c1ccc2cccnc2c1O` (configuration not stated), the figures for the Inhibition in the test on Plasmodium falciparum [1], with Plasmodium falciparum [2] and in the test with HepG2 were 90%, 37% and 50%, respectively.
The corresponding values for `FC(F)(F)c1ccc2[nH]c(-c3ccc(-c4cccc(CNCCN5CCNCC5)c4)s3)nc2c1.O=C(O)C(F)(F)F` are 91%, 39% and 22%.
`COc1cccc(C(NC(=O)c2ccccc2)c2ccc3cccnc3c2O)c1` (configuration not stated): the Inhibition with Plasmodium falciparum [1] was 89%; with Plasmodium falciparum [2], 41%; in the test with HepG2 it was 52%.
In the case of `C=CCN(c1ccc(OC)cc1)S(=O)(=O)c1ccc(Cl)c(C(=O)Nc2cccc(C#N)c2)c1`, the Inhibition is recorded as 96% in the test on Plasmodium falciparum [1], 73% in the test on Plasmodium falciparum [2] and 6% with HepG2.
The corresponding values for `c1nc2nc3c(c(Nc4ccc5c(c4)CCC5)n2n1)CCC3` are 87%, 70% and 0%.
With `Cc1cc(=O)[nH]c(-n2nc(C)cc2NC(=O)CC(c2ccccc2)c2ccccc2)n1`, the results for the Inhibition in the test with Plasmodium falciparum [1], with Plasmodium falciparum [2] and with HepG2 were 90%, 62% and 42%, respectively.
`CCCN(CCC)C(=O)c1cc(C(=O)N[C@@H](Cc2ccccc2)[C@H](O)CNCc2cccc(OC)c2)cc(N2CCCCS2(=O)=O)c1`: the Inhibition was 97% in the test on Plasmodium falciparum [1], 99% in the test on Plasmodium falciparum [2] and 0% in the test on HepG2.

The values above are taken from ChEMBL document CHEMBL1157539, “Thousands of chemical starting points for antimalarial lead identification” (Nature, 2010).
